# Bioassay records from PubChem BioAssay.
# D1 ag = activates the human D1 dopamine receptor. AID 504660. HEK293 T-REx D1 cells, calcium flux, agonist mode. 1% of 360,000 active. activation, % at 2 µM
#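 Agonism was scored from calcium flux recorded over 180 s (1 read/s) after pintool compound addition, following a 10-cycle baseline. Cells were inducible force-coupled HEK293 TREx D1, plated overnight at 30 C and loaded with no-wash calcium dye.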
# TRHR PAM = TRH receptor (human) allosteric enhancement; AID 493056; 0.66% of 360,000 active; TRHR cells, fluo-8 calcium fluorescence, EC20 TRH enhancement; enhancement, % at 2 µM; in the data active = enhancement above about 30%
# Target sequence (P34981 whole entry, looked up): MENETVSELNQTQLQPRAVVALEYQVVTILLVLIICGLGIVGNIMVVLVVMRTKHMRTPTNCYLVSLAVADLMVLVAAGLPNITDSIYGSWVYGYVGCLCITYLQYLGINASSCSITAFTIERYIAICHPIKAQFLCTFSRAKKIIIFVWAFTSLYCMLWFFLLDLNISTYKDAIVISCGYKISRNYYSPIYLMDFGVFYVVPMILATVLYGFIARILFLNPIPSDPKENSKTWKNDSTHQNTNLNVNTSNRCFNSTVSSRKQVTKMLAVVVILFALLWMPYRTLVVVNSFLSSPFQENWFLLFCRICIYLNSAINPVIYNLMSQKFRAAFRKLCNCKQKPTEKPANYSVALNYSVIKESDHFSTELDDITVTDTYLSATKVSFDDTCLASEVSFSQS
#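 TRHR-expressing cells loaded with fluo-8 calcium dye were read kinetically (ex 480/em 530) during compound addition, then stimulated with an EC20 of TRH (10 nM final). Enhancement of the Gq-mediated intracellular calcium response was scored.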
# D1 potentiator = potentiators of human D1 dopamine receptor | P21728 | AID 504651 | potentiation, % at 10 µM | HEK293 TREx D1 cells, calcium flux, dopamine EC20 potentiation | 0.036% of 360,000 active; in the data active = potentiation above about 30%
# TRHR ag = agonists of human TRH receptor; TRHR cells, calcium flux fluo-8, FDSS agonist mode; 0.18% of 360,000 active; activation, % at 2 µM
#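 Read-out: compound-evoked intracellular calcium rise in TRHR cells, fluo-8 dye, kinetic FDSS fluorescence at 1 s/cycle following a 10-cycle baseline. Cells cultured overnight before dye loading (30 min–1.5 h, RT).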
# D1 antag = antagonists of human D1 dopamine receptor; P21728; HEK293 TREx D1 cells, calcium flux, dopamine EC80; hits give low values; activity change, negative = inhibition, % at 10 µM; 3.2% of 360,000 active; AID 504652; in the data active = activity change below about -30%
#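 Calcium flux readout: force-coupled, inducible Hek293 Trex D1 line, cells induced overnight at 30 C with tetracycline, dye-loaded 30–90 min at RT. Antagonism scored against EC80 dopamine challenge given 180 s after compound.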
# Hits are given with their value; - = inactive; . = not tested or not shown; ! = not active in a repeat. In the library only some 4.7% were active in any assay of this set; here they are far more common. Cut-off read from the data, not from the text of the source, unless noted: active = activation above about 30%; inactive = the rest.
SMILES,D1 ag,TRHR PAM,D1 potentiator,TRHR ag,D1 antag
O=S(=O)(NCC1CCCO1)c1ccccc1 (stereo not drawn),-,-,-,-,-
Cc1cc2c(s1)c1cnn(Cc3cccc(Cl)c3)c(=O)c1n2C,-,-,-,-,-
COc1cc2c(=O)c(C(=O)c3ccc(C)c(C)c3)cn(Cc3ccccc3F)c2cc1OC,-,-,-,-,-
c1ccc(CCNc2ccccc2)cc1,-,-,-,-,-
CCN1CCN(c2ncnc3c2cnn3-c2cc(Cl)ccc2C)CC1,-,-,-,-,-
O=S(=O)(c1ccc(OC(F)(F)F)cc1)N1CCCC(c2ccccc2)C1 (stereo not drawn),-,-,-,-,-34.4
CCOC(=O)CSc1nc(-c2ccccc2)nc2ccc(C)cc12,-,-,-,-,-35
O=C(COc1ccc(S(=O)(=O)NC2CCCCC2)cc1)N1CCN(c2ccc(F)cc2)CC1,-,-,-,-,-30
COc1ccc(-c2nn(-c3ccccc3)cc2/C=N/NS(=O)(=O)c2ccccc2)cc1,-,-,-,-,-
COc1ccc(S(=O)(=O)c2nnn(-c3ccccc3F)c2C)cc1,-,-,-,-,-
CC(C)CCOP(=O)(c1ccc(N(C)C)cc1)C(Nc1ccccc1)c1ccc(N(C)C)cc1 (stereo not drawn),-,-,-,-,-
O=C(Oc1ccc2c(=O)c(Oc3ccc4ccccc4c3)coc2c1)c1cccnc1,-,-,-,-,-37
CN(C)CCNc1ncnc2sc(-c3ccccc3)cc12,-,-,-,-,-
CCCN(CCC)CC(O)Cn1cc(/C=C/C(=O)c2ccc(C)cc2)c2ccccc21 (stereo not drawn),133,-,-,-,-42
O=C(Nc1ccc2c(c1)OCO2)c1cc2nc(C3CC3)cc(C(F)(F)F)n2n1,-,-,-,-,-
COc1ccc(C(=O)N2CCCCCC2)cc1OC1CCN(C(C)=O)CC1,-,-,-,-,-67
CN(C)CCCNCCCNC(=O)/C=N/O,-,-,-,-,-38
Cc1ccc(C(=O)N2CCC(C(=O)c3ccc(Cl)cc3)CC2)cc1,-,-,-,-,-44.4
COC(=O)c1cccc(NC2CC(=O)N(c3ccc(OC)c(OC)c3)C2=O)c1 (stereo not drawn),-,-,-,-,-33
CCOC(=O)c1ccc(S(=O)(=O)NCCN(CC)CC)cc1,-,-,-,-,-
COc1cccc(CNC(=O)c2ccc3c(c2)nnn3C2CCCC2)c1,-,-,-,-,-
CNC(=O)c1cc(S(=O)(=O)N2CC(C)OC(C)C2)ccc1N1CCCCC1 (stereo not drawn),-,41,-,-,-
O=C(c1ccccc1)c1c[nH]c(C(=O)NNc2cccc(Cl)n2)c1,-,-,-,-,-
COc1cc(/C=N\NC(=O)CC#N)ccc1OC/C=C/c1ccccc1,-,-,-,-,-38
O=C(NNC(=O)c1ccccc1C(F)(F)F)c1csc(N2CCOCC2)n1,-,-,-,-,-50.6
SMILES,D1 ag,TRHR PAM,D1 potentiator,TRHR ag,D1 antag
COc1ccc(/C=N/NC(=O)c2cc(OC)c(OC)c(OC)c2)cc1CN1CCc2cc(OC)c(OC)cc2C1C (stereo not drawn),-,-,-,-,-
COC(=O)c1ccc(NC(=O)c2cccc(OC)c2)cc1,-,-,-,-,-52
CC(Oc1ccc(Br)cc1)C(=O)NNC(=O)CCN1CCN(c2ccccc2)CC1 (stereo not drawn),-,-,-,-,-
Cc1nc2nncn2c(NCc2ccc(F)cc2)c1C,-,-,-,-,-
COC(=O)Cc1ccc(NC(=S)N2CCC(Cc3ccccc3)CC2)cc1,-,-,-,-,-32.2
NC(=O)c1ccc(N2CCN(c3ccccc3O)CC2)c([N+](=O)[O-])c1,-,-,-,-,-56
O=C(c1ccccc1)N1N=C(c2ccccc2)CC1c1ccccc1O (stereo not drawn),-,-,-,-,-
Cc1ccccc1NC(=O)c1cccc2c(=O)c3c([nH]c12)CCCC3,-,-,-,-,-
N=C1/C(=C\c2ccc(-c3ccc(C(=O)O)cc3)o2)C(=O)N=C2SC=C(c3ccccc3)N12,38,-,-,-,-
CCOc1ccc(N(C)S(=O)(=O)c2ccc(C)c(C(=O)NCCc3ccc(OC)cc3)c2)cc1,-,-,-,-,-
O=C(Cc1noc2ccccc12)Nc1ccccn1,-,-,-,-,-
Cc1cc(C(=O)NCc2cccc(Br)c2)c2c(C)nn(-c3ccccc3)c2n1,-,-,-,-,-
CN(C)CCNC(=O)c1ccc2c(c1)NC(=O)c1ccccc1S2,-,-,-,-,-
COc1cc(C)nc(N(C)C(C)=O)n1,-,-,-,-,-34
O=C(N/N=C/c1ccc([N+](=O)[O-])cc1)c1cccnc1,-,-,-,-,-
COC(=O)c1cccc(NC(=O)Nc2ccc(Cl)c(Cl)c2)c1,-,-,-,-,-
Cc1nn(CC(=O)Nc2ccc(C(C)C)cc2)c(=O)c2c(C)n(-c3ccc(Cl)cc3)nc12,-,-,-,-,-
CN1CCN(Cc2c(O)ccc3cc(-c4ccc(Cl)cc4)c(=O)oc23)CC1,32,-,-,-,-
OCCNCCCOc1ccc(Cl)cc1Br,-,-,-,-,-
COc1cc(C(=O)N2CC(C)OC(C)C2)c([N+](=O)[O-])cc1OC (stereo not drawn),-,-,-,-,-51
COc1ccc(NS(=O)(=O)c2cc(-c3onc(C)c3C)ccc2C)c(OC)c1,-,-,-,-,-
CCc1ccc(C(=O)c2cn(CC(=O)Nc3cc(OC)ccc3OC)c3ccc(Cl)cc3c2=O)cc1,-,-,-,-,-
O=C(C1CCCCC1)N(Cc1cccnc1)c1nc2ccc(Cl)cc2s1,-,-,-,-,.
CCCc1nc2oc3ccccc3c(=O)c2c(=O)n1-c1ccc(C)cc1,37,-,-,-,-
O=C(CSc1ncnc2ccccc12)N1CCCC1,-,-,-,-,-74
COc1cccc(NC(=S)N2CCCN(Cc3ccc(F)cc3)C2)c1,-,-,-,-,-41
